Assay outcomes (PubChem BioAssay)
CYP2C19 act – human CYP2C19 activators, primary screen, biochemical, luminescence. activation factor at 5 µM. recombinant CYP2C19, luciferin-H EGE luminescence; hits give high values; 0 = fully inhibited enzyme, 1 = untreated enzyme. 96,000 tested, under 10 active. Cytochrome P450 2C19 (Homo sapiens), P33261;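 active means activation factor of at least 2 at 5 µM in the primary screen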
CYP2C9 activ – human CYP2C9 activators, primary screen, biochemical, luminescence; recombinant CYP2C9, luciferin-H conversion; hits give high values; factor 1 = untreated enzyme, 0 = blocked; activation factor at 5 µM; hit rate 1.4% among 96,000; AID 1024, 2008; Cytochrome P450 2C9 (Homo sapiens), P11712;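 active means activation factor of 2 or more for CYP2C9 at a 5 µM dose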
CYP2C9 inhib – blockers of cytochrome P450 2C9 activity – biochemical, luminescence, ADME assay, primary screen | P11712 | CYP2C9 Supersomes, luciferin-H conversion | inhibition, % at 5 µM | hit rate 20% among 96,000;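 active means blocking of liver enzyme CYP2C9 beyond about 50% at 5 µM, limit read from the data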
Cav3 T inh – Cav3.2 calcium influx blockers – cell-based, Fluo-4 calcium fluorescence, FDSS, MLSMR library, primary screen. Voltage-dependent T-type calcium channel subunit alpha-1H (Homo sapiens), O95180. Cav3.2-expressing cells; hits give low values. B-score at 10 µM. hit rate 4% among 100,000. AID 449739, 2010;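 active means single-dose well whose peak fluorescence ratio is a statistical outlier from its plate by either plate-standardised score or position-corrected B-score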
Target sequence (O95180 whole entry, looked up): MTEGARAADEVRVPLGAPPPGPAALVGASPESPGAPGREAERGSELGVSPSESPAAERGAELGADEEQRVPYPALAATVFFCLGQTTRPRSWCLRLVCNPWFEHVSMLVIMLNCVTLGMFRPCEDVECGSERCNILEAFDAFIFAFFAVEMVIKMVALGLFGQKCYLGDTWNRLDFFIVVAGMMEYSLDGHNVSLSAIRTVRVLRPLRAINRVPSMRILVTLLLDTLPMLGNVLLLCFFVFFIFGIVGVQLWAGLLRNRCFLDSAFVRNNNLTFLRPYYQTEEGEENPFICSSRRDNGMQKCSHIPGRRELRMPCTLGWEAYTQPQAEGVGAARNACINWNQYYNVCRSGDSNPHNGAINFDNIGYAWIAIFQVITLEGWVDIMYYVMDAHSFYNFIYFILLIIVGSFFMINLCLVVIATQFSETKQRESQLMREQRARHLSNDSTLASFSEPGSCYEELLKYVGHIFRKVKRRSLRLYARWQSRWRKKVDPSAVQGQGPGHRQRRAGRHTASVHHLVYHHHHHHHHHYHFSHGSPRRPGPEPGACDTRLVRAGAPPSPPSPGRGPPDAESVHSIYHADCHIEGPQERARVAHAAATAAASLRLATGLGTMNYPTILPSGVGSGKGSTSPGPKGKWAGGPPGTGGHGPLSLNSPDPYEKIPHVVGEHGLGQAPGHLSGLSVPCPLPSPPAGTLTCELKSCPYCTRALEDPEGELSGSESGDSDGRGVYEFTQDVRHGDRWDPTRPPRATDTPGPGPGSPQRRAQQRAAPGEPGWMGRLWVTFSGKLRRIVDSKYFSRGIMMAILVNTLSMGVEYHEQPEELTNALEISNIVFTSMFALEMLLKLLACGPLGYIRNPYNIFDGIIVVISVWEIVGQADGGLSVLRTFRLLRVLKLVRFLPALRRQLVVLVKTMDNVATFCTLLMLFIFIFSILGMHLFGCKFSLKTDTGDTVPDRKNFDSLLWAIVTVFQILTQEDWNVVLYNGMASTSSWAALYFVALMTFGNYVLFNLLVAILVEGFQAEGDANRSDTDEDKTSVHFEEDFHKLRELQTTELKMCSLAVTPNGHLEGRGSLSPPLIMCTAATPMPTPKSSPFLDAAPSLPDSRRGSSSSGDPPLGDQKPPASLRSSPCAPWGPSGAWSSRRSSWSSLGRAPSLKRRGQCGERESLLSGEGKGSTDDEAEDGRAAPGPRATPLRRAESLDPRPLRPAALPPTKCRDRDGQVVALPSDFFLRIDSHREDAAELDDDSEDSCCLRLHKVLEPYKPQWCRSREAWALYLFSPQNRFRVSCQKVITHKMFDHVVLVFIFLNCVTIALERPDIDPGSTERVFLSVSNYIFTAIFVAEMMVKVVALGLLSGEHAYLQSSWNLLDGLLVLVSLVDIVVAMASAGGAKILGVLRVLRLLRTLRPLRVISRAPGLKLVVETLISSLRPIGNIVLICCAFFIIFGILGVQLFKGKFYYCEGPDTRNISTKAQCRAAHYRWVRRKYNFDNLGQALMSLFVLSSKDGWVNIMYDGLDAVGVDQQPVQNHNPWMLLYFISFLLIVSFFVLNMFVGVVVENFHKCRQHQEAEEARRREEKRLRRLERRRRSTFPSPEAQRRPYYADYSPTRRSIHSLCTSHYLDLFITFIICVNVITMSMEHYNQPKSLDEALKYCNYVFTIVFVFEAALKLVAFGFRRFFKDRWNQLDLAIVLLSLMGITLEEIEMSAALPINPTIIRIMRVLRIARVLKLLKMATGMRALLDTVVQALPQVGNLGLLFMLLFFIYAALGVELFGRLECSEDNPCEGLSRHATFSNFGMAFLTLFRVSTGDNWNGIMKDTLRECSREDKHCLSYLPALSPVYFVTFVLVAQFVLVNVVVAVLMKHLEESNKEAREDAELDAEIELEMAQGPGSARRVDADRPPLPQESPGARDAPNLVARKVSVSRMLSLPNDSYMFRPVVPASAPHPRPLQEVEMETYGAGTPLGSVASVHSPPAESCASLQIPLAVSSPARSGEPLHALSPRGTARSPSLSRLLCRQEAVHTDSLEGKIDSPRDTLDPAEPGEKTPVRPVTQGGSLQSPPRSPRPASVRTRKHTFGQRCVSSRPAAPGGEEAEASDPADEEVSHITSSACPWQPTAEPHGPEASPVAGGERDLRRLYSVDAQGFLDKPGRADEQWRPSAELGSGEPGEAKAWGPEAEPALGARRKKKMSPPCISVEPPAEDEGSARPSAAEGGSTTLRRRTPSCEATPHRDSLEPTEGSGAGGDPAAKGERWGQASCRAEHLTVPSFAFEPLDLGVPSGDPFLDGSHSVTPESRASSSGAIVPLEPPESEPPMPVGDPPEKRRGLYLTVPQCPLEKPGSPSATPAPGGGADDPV
CYP2C19 inhib – blockers of cytochrome P450 2C19 activity – biochemical, luminescence, ADME assay, primary screen. P33261. CYP2C19 Supersomes, luciferin-H EGE luminescence, 30 min. inhibition, % at 5 µM. hit rate 21% among 96,000. AID 778, 2007;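 active means CYP2C19 inhibition above a set limit at 5 µM in the primary screen, cut at about 50% in these data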
A number is an active result; . = inactive; / = no result given. Rows were chosen to be rich in hits. Some 27% of all compounds tested hit in one or more screens of this group.

SMILES | CYP2C19 act | CYP2C9 activ | CYP2C9 inhib | Cav3 T inh | CYP2C19 inhib
COc1ccc(Cl)cc1NC(=S)NCc1ccco1 | . | 2 | . | . | 71
COc1cccc(C(=O)Nc2cccc(SC)c2)c1 | . | . | . | . | 87
c1ccc2c3nnc4n(c-3nc2c1)CCCS4 | . | . | . | . | .
CCC(=O)N1CCc2cc(Br)cc(S(=O)(=O)C3(C(=O)OC)CC3)c21 | . | . | . | . | .
COc1ccc(CCCc2nnc(SCC(=O)Nc3cc(C)c(C)cc3Br)o2)cc1 | . | . | 83.2 | -5.15 | 68.6
C=CCn1c(SCc2csc(C)n2)nc2sc3c(c2c1=O)CCCC3 | . | . | 50 | . | .
CCOC(=O)C1CCN(S(=O)(=O)c2ccc(OC)c(Cl)c2Cl)CC1 | . | . | . | . | .
O=C(COc1ccccc1)NNc1c2ccccc2nc2ccccc12 | . | 3.2 | . | / | .
O=c1c(-c2ccc(O)cc2)coc2cc(O)ccc12 | / | / | / | . | /
O=C(Nc1ccc(Cl)cc1)OCCn1nnnc1C(c1ccccc1Cl)N1CCOCC1 (stereo not drawn) | . | . | 54 | -6.9 | .
O=C(Cc1ccccc1[N+](=O)[O-])NCc1ccccc1Cl | . | 2.4 | . | . | .
CC(Sc1nnc(C(C)N(C)C)n1-c1ccc(Cl)cc1)C(=O)Nc1ccc2c(c1)OCO2 (stereo not drawn) | . | . | . | . | .
COCc1cc(=O)n2[nH]c(-c3ccsc3-n3c(C)ccc3C)cc2n1 | . | . | . | . | .
CN(C)C(=O)CSc1nc(SCC(=O)N(C)C)n(-c2ccccc2)n1 | . | . | . | . | .
COc1cc2[nH]c(=O)n(CCC(=O)N3CCN(c4cccc(C)c4C)CC3)c(=O)c2cc1OC | . | . | . | . | .
Cc1ccc(C(=O)c2ccccc2C(=O)O)c(O)c1 | . | . | . | . | .
CCOC(=O)c1c(C)c(C(=O)Nc2ccc3c(c2)OCO3)c(C)n1C | . | . | . | . | .
Cc1nn(Cc2ccccc2Cl)c(C)c1NC(=O)c1nc2ncccn2n1 | / | / | / | . | /
Cc1ccc(C(=O)Nc2ccc(Br)c(C(F)(F)F)c2)cc1 | . | . | . | . | .
CN(C)S(=O)(=O)N(CC(=O)Nc1ccccc1)c1ccccc1 | / | / | / | . | /
Cc1cc(C)c(S(=O)(=O)Nc2nnc(C)s2)c(C)c1 | . | . | 86 | . | .
Cc1nn(Cc2ccccc2Cl)c(C)c1C(=O)NC1=NCCS1 | . | . | . | . | 65.5
CN1CCc2nc(SCC(=O)Nc3cccc(F)c3)c(C#N)c(-c3cccs3)c2C1 | . | . | 100.5 | / | 94.6
CC(NC(=O)c1ccccc1NC(=O)CSc1nnnn1C)c1ccccc1 (stereo not drawn) | . | . | 62.0 | . | .
O=C(CSc1ccc(Cl)cc1)Nn1cnnc1 | . | . | 82 | . | 87
SMILES | CYP2C19 act | CYP2C9 activ | CYP2C9 inhib | Cav3 T inh | CYP2C19 inhib
CC1CC(C)CN(S(=O)(=O)c2ccc(C(=O)Nc3nnc(-c4cccs4)o3)cc2)C1 (stereo not drawn) | . | . | . | / | .
COc1ccc(C(=O)N2c3ccccc3C(=O)OC2c2ccc3c(c2)OCO3)cc1 (stereo not drawn) | . | . | 80.9 | . | 83.3
Oc1c(Br)cc(C2N=C(c3ccccc3Cl)NO2)cc1Br (stereo not drawn) | . | . | . | . | .
CC(=O)c1ccc(N2CCN(C(=S)Nc3ccccc3)CC2)cc1 | . | . | . | . | .
CCOC(=O)N1CCN(CC(=O)Nc2cc3c(cc2C(C)=O)OCO3)CC1 | . | . | 80 | . | .
CCc1ccc(C(=O)CSC2=C(C#N)C(c3ccco3)C(C(C)=O)=C(C)N2)cc1 (stereo not drawn) | . | . | 75.8 | . | .
CCN(CC)C(=S)SCC(=O)Nc1cccc(C(F)(F)F)c1 | / | / | / | . | /
CCOC(=O)c1c(NC(=O)CSc2nc3ccccc3s2)sc(C)c1C | . | . | 65.0 | . | .
Cc1ccc(S(=O)(=O)NCC2CCC(C(=O)O)CC2)cc1 (stereo not drawn) | . | . | . | . | .
COc1cc(NC(=O)Cn2nc(C(F)(F)F)c3c2CCCC3)cc(OC)c1OC | . | . | . | . | .
CC(C)(C)n1nc2c(c1NC(=O)Cc1cccc3ccccc13)CS(=O)C2 (stereo not drawn) | . | . | . | . | .
COc1cc2c(cc1OC)C(C)N(C(=O)CCN1C(=O)C3C4C=CC(C4)C3C1=O)CC2 (stereo not drawn) | . | . | . | / | .
Fc1ccc(CN2CCSCC2)cc1Br | . | . | . | . | 84
COc1cc(NC(=S)Nc2cccc(Cl)c2Cl)c(OC)cc1Cl | . | . | . | . | .
COc1cc(NC(=O)c2ccc(-c3ccc(Br)cc3)o2)ccc1NC(=O)C(C)C | . | . | . | . | 54
Cc1ccc(C)c(CN2CCCNC2=O)c1 | / | / | / | . | /
Cc1nn(C(=O)c2cccc([N+](=O)[O-])c2)c(C)c1Sc1ccccc1 | . | . | . | . | .
Cc1ccc2c(c1)N(CC(=O)NC1CCC(C)CC1)C(=O)CO2 (stereo not drawn) | . | . | . | . | 62.0
c1ccc2sc(N3CN(CCN4CCOCC4)CN(c4nc5ccccc5s4)C3)nc2c1 | . | . | . | -5.71 | .
COc1ccc(C2CC(c3cccs3)=NN2c2nc(-c3ccccc3)cs2)cc1OC (stereo not drawn) | . | . | 74 | . | 86
CCCSc1nc(N)nc(-c2cccs2)c1C#N | . | . | 72.6 | / | .
CC(=O)c1c(C(C)=O)c(C)n(NC(=O)c2ccccc2O)c1C | . | . | 86.3 | . | .
CCN1CCN(C(c2cccs2)C(C)NC(=O)C(C)C)CC1 (stereo not drawn) | / | / | / | . | /
COc1cc(C2C(C(=O)c3ccc(C)o3)=C(O)C(=O)N2c2cc(C)on2)cc(Br)c1O (stereo not drawn) | . | . | 66 | . | .
Cc1ccc(NS(=O)(=O)c2ccc(NC(=O)[C@@H]3CCCC[C@@H]3C(=O)O)cc2)c(C)c1 | . | . | . | . | .
CC1CCCC(NC(=O)COC(=O)c2cc(S(=O)(=O)N3CCCCC3)ccc2N2CCOCC2)C1C (stereo not drawn) | . | . | 82 | . | 78
Cn1c(SCC(=O)N2CCOCC2)nc2sc3c(c2c1=O)CCCC3 | . | . | 88 | . | 60
Cc1nc(NC(=O)c2cc(-n3cnnc3)ccc2Cl)ccc1Br | / | / | / | . | /
CCn1c(C)nc2cc(S(=O)(=O)C(F)(F)C(F)C(F)(F)F)ccc21 (stereo not drawn) | . | . | . | / | .
CCC(Sc1nc2ccccc2c(=O)n1CCN1CCOCC1)C(=O)NCc1cccnc1 (stereo not drawn) | . | . | 78 | . | .
